An excerpt weighted towards active compounds, which were near 2.5% of everything screened.
D2 PAM-1 = positive allosteric modulators of human D2 dopamine receptor; P14416; HEK293 T-REx D2, calcium flux, EC20 dopamine potentiation; potentiation, % at 10 µM; 340,000 compounds, 0.34% hits;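 active = potentiation over 3 SD above the plate norm, cut at about 30% in these data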
Target sequence (P14416 whole entry, looked up): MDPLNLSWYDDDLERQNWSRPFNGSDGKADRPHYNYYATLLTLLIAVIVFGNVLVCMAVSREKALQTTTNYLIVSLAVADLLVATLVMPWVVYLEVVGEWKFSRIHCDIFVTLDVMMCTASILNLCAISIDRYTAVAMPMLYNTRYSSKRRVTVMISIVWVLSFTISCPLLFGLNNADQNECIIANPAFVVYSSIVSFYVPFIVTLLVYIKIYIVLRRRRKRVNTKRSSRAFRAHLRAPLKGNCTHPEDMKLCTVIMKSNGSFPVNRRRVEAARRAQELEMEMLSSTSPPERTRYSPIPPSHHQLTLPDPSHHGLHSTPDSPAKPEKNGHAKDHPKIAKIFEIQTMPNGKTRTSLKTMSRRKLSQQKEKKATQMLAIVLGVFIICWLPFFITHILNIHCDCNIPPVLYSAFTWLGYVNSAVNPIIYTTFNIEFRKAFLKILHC
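Potentiation of an EC20 dopamine calcium response measured kinetically over 180 s, after a preceding 180 s compound-only read flagging agonists. Cells: inducible Hek293 Trex D2 line, 4000/well, cultured overnight at 30 C before dye loading.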
D2 antag = antagonists of human D2 dopamine receptor; P14416; HEK293 TREx D2 cells, calcium flux, dopamine EC80; inhibition, % at 10 µM; 340,000 compounds, 2% hits; AID 485344; in the data active = inhibition above about 30%; inactive = below that, where a call was filed
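HEK293 T-REx D2 cells, tet-induced, calcium dye no-wash. Cpd pintool add, 180 s kinetic, then EC80 DA, 180 s kinetic. Ca flux read.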
D2 PAM-2 = human D2 receptor positive allosteric modulation. DiscoveRx D2 beta-arrestin cells, luminescence, 90 min; 100% = 57 uM dopamine signal. potentiation, % (concentration not given with the values). 360,000 compounds, 0.23% hits. AID 624464; in the data active = potentiation above about 50%; inconclusive = mostly about 30% to 49%
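D2 cells co-treated with compound plus 50 nM dopamine (EC20) for 90 min at 37 deg C to detect potentiation. Beta-arrestin recruitment was read as enzyme-fragment luminescence after 1 h at ambient temperature. Full response was set by 57 uM dopamine.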
D2 ag-1 = agonists of human D2 dopamine receptor (beta-arrestin) | P14416 | DiscoveRx PathHunter D2 beta-arrestin, luminescence, 90 min; 100% = 57 uM dopamine signal | activation, % (no concentration beside the values) | 360,000 compounds, 0.084% hits | AID 624465; in the data active = activation above about 40%; inconclusive = between about 15% and that limit
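Agonist mode: compounds alone added to overnight-plated D2 PathHunter cells for 90 min at 37 C, with 57 uM final dopamine (EC100) defining full response. Beta-arrestin recruitment detected by chemiluminescent reagent, read after 1 h at ambient temperature.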
Apoferritin bind = binds horse apoferritin like a general anesthetic; Potency, µM (highest dose often 77.5 µM), usual class: inhibitors; AID 485281; 350,000 compounds, 0.074% hits; P02791; apoferritin/1-aminoanthracene competitive binding, fluorescence; active = well fitted inhibition curve with a large enough effect; inconclusive = small, poorly fitted or top-dose-only effect; inactive = no such curve, though single readings can be large or run the other way; also: nearly all actives have a fitted effect of over 20% in size
Target sequence (P02791 2-175 limits assumed): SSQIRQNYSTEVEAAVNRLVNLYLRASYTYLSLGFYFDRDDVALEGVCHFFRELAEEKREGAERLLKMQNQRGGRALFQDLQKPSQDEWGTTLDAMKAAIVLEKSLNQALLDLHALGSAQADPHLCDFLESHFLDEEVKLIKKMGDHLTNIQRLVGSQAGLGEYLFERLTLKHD
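Concentration-response curves derived by four-parameter Hill fitting of normalized fluorescence, where compounds displaced 1-AMA from 10 uM horse apoferritin following a brief 10 min room-temperature incubation; propofol titration acted as positive control.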
D2 ag-2 = D2 dopamine receptor (human) agonism. HEK293 T-REx D2 cells, calcium flux agonist mode. activation, % at 2 µM. P14416. 340,000 compounds, 0.53% hits;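 active = activation over 3 SD above normal in the single-dose calcium agonist read, cut at about 30% in these data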
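Calcium-flux readout, 1 cycle/sec over 180 s following compound pin transfer, in inducible HEK293 Trex D2 cells (force-coupled); dopamine controls included. Positive calcium responses during this window marked compounds as potential agonists.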
A number is an active result; i = inactive; ? = inconclusive; nt = not tested or not shown.

SMILES | D2 PAM-1 | D2 antag | D2 PAM-2 | D2 ag-1 | Apoferritin bind | D2 ag-2
COc1nc2ccccc2nc1N1CCN(Cc2ccc3c(c2)OCO3)CC1 | i | 51 | i | i | i | i
Cc1cccc(-c2nnc(N)s2)c1 | i | i | i | i | ? | i
CC(C)(C)n1nc2c(c1NC(=O)Cc1cccs1)CSC2 | i | i | nt | nt | i | i
CCOc1ccc(NC(=O)C2CCC(CNc3c(N4CCC(C)CC4)c(=O)c3=O)CC2)cc1 (configuration not stated) | i | 31 | i | i | i | i
CCC(CC)C(=O)NC12CC3CC(CC(C3)C1)C2 | i | 32.5 | i | i | i | i
O=C1c2cc3ccccc3c(-c3ccccc3)c2C(=O)N1c1ccccn1 | i | 46 | i | i | i | i
Cc1ccccc1OCCOCCN1CCCCCC1 | i | nt | i | i | i | nt
COCCCNCCCCOc1ccc(Br)cc1Cl | i | 65 | i | i | i | i
CC(C)(Cc1ccc(O)cc1)NC(=O)CC(=O)N=Nc1c(O)[nH]c2ccc(Br)cc12 | i | i | i | i | ? | 31.1
COc1ccc(C(=O)c2cn[nH]c2-c2ccc(C)cc2O)cc1 | i | i | i | i | i | i
CN1CCN(CCOC2Cc3ccccc3Sc3ccc(Cl)cc32)CC1 (configuration not stated) | i | 88 | i | i | i | i
Cc1cc(NC(=O)Nc2ccc(F)cc2)no1 | 40 | i | i | i | i | i
Cc1cccc(N(Cc2ccccc2)C(=O)c2ccc(F)c(S(=O)(=O)N3CCOCC3)c2)c1 | i | i | i | i | nt | i
Cc1cccnc1Nc1ncnc(N)c1[N+](=O)[O-] | i | i | i | i | i | i
O=C(COc1ccccc1[N+](=O)[O-])NCCCN1CCCC1=O | i | i | i | i | nt | i
CC1(C)S[C@@H]2[C@H](NC(=O)C(C(=O)O)c3ccccc3)C(=O)N2[C@H]1C(=O)O (some centres not stated) | i | 33 | i | i | i | i
CCOC(=O)/C(=C\c1ccccc1)C(=O)c1cc(C(C)=O)c(Nc2ccccc2)s1 | i | i | i | i | i | i
O=C1CC(c2ccccc2)CN1C(=O)c1cccnc1 (configuration not stated) | i | i | i | i | i | i
CCOc1ccc(OCCOCCN2CCc3ccccc3C2)cc1 | i | 68 | i | i | i | i
CCC1(CC)NC(=O)N(CC(=O)OC(C)C(=O)Nc2ccccc2OC)C1=O (configuration not stated) | i | i | i | i | nt | i
COc1ccc(Br)cc1/C(C)=N/NC1=NCCN1 | i | 33 | i | i | i | i
CCOC(=O)CCC(=O)c1c(C)oc2ccc(OC)cc12 | 30 | i | i | i | i | i
O=C(NNS(=O)(=O)c1ccccc1F)c1cccc(S(=O)(=O)N2CCOCC2)c1 | i | i | i | i | i | i
COc1ccccc1CNC(=O)C1CCN(Cc2nc(-c3ccc(OC)c(OC)c3)oc2C)CC1 | i | nt | nt | nt | i | i
CC(=O)c1ccc(S(=O)(=O)NCCC(=O)OCC(=O)NCCc2ccccc2)cc1 | i | i | i | i | i | i
SMILES | D2 PAM-1 | D2 antag | D2 PAM-2 | D2 ag-1 | Apoferritin bind | D2 ag-2
O=C(C1CCCCC1)N(Cc1ccccc1)c1ccccn1 | i | i | i | i | i | i
Cc1ccc(S(=O)(=O)N(CC(=O)NC2CCCC2)c2cccc(C)c2)cc1 | i | i | i | i | i | i
COCCn1c(C)cc(/C=C(\C#N)C(=O)OC(C)C(=O)Nc2ccc(NC(C)=O)cc2)c1C (configuration not stated) | i | 33 | i | i | nt | i
CC(C)[N+]1(C)[C@@H]2CC[C@@H]1CC(OC(=O)C(CO)c1ccccc1)C2 (some centres not stated) | i | i | i | i | nt | i
CC1CCC(NC(=O)CN2CCC(n3nnc4cc(F)ccc43)CC2)CC1 (configuration not stated) | i | 41 | i | i | ? | i
CCN(CC)CCNC(=O)c1cc([N+](=O)[O-])c(N(C)C)cc1OC | i | 94 | i | i | i | i
COc1ccc(CNc2nc3ccccc3n2CCN2CCCCC2)c(OC)c1 | i | i | i | i | ? | i
COC(=O)[C@@H]1[C@H]2C[C@H]3c4[nH]c5ccccc5c4CCN3C[C@@H]2CC[C@@H]1O | i | 58.1 | i | i | i | i
COc1ccc(-c2noc(N3CCC(C(=O)Nc4cc(OC)c(OC)c(OC)c4)CC3)n2)cc1 | i | i | i | i | i | i
CN(C)c1ccc(C(=O)NCC(c2cccs2)N2CCOCC2)cc1[N+](=O)[O-] (configuration not stated) | i | i | i | i | nt | i
Cc1nnc(Oc2ccc([N+](=O)[O-])cc2)c2ccccc12 | i | i | i | i | i | i
O=C1CC(C(=O)N2CCN(c3ccc(F)cc3)CC2)CN1CCc1ccccc1 (configuration not stated) | i | i | i | i | i | i
Cc1cc(CNC(=O)C(C)Cc2ccccc2)nn1C (configuration not stated) | i | i | i | i | i | i
Cc1ccc(S(=O)(=O)N(C)C)cc1NC(=S)NC(C)CCCC(C)C (configuration not stated) | i | 75 | i | i | i | i
O=C(NC1CCCCC1)c1ccc(-c2ccccc2[N+](=O)[O-])o1 | i | 59 | i | i | ? | i
Cc1nc2c(=O)[nH]c3ccccc3c2o1 | i | i | i | i | i | i
Cc1ccc(-n2nnnc2CN2CCCCC2)cc1 | i | 37.8 | i | i | i | i
CCSc1nnc(-c2sc3nnc(-c4ccccc4)c(-c4ccccc4)c3c2N)o1 | i | i | i | i | i | 39
COc1ccccc1N1CCN(CCCC(=O)c2ccc(F)cc2)CC1 | i | 70 | i | i | i | i
O=C(Nc1cccc(-c2cccc(Cl)c2)c1)C1CCN(CC2CCOC2)CC1 (configuration not stated) | i | i | i | i | i | i
O=C(Nc1cccc(-c2cccc(F)c2)c1)C1CCN(Cc2ccco2)CC1 | i | 56.5 | i | i | i | i
CCOC(=O)CSc1nc2cc3c(cc2cc1CC)OCCO3 | 75 | i | i | i | i | i
COc1ccccc1C(CNC(=S)NCc1ccccc1)N1CCCC1 (configuration not stated) | i | i | i | i | i | i
COc1ccccc1N1CCN(C(=O)c2ccc(-c3ccc(Cl)cc3)o2)CC1 | i | nt | i | i | nt | nt
O=C(Nc1cccc(Cl)c1)NC1CC2CCC(C1)N2Cc1cccs1 (configuration not stated) | i | 73 | i | i | i | i
